Data reported in PubChem BioAssay AID2494 (National Center for Advancing Translational Sciences (NCATS), 2010).
Calls of active or inactive are those of the source.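 How the source made its calls: active means compounds that inhibit caspase-1 with a complete, partial or top-dose-only concentration response; inactive means the rest.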

What follows are compounds tested against Caspase-1 (Homo sapiens) (UniProt P29466) (assay: Confirmation Assay for Allosteric/Competitive Inhibitors of Caspase-1). Details: Caspase-1 enzyme, fluorogenic peptide substrate, kinetic rate.
Source text: NIH Molecular Libraries Screening Centers Network [MLSCN] NIH Chemical Genomics Center [NCGC] MLSCN Grant: 1 X01 MH078950-01 PI Name: Dr. James Wells, Dr. Enrique Perez-Paya, Dr.Janice Williams, Dr. Dennis Wolan, a person NCGC Assay Overview: The caspases (Cysteine Aspartyl Protease) comprise a related family of 14 dimeric proteases that are critical mediators of apoptosis (programmed cell death) and inflammation. The caspases represent an important class of drug targets for stroke, ischemia, cancer and inflammatory diseases. […] One goal of this project was to identify compounds that act as allosteric inhibitors via stabilizing the procaspase form of the enzyme. Previous work in Well's laboratory has shown that such allosteric inhibitors can be identified and these act by binding at the dimer interface of enzyme (Hardy, Lam et al., 2004). The biochemical assay was configured using purified caspase 1 at a high enzyme concentration to promote formation of the homodimers and thus facilitate the identification of allosteric inhibitors. The overall goal was to identify reversible inhibitors with better drug-like properties than the currently available set of aspartyl-containing peptidomimetics that covalently bind the active site. Caspase 1 was assayed using the profluorescent substrate […]. After initiation of the assay with substrate the plates were rapidly read using an automated robotic system (Kalypsys, Inc.) to maintain consistent timing. A kinetic mode of detection was used where the initial rate was collected (estimated final product formation was ~10%). Compounds were screened as a concentration-titration series that ranged from 57 uM to 0.7 nM. Below is the protocol used for caspase 1.
Caspase-1 was dispensed ([…]) into a 1536-well black solid-bottom microplate (Greiner Bio-One, Monroe, USA) using a Bio-RAPTR (Beckman Coulter, Fullerton, USA) nanoliter dispenser for automated addition of reagents, to give a final enzyme concentration of 2 nM. Assay buffer was 50 mM HEPES, pH7.4, containing 1M sodium citrate, 100 mM NaCl, 0.1 mM EDTA, 10 mM DTT, 0.01% CHAPS, 1% DMSO, and 0.1 mg/mL bovine serum albumin (BSA). Aliquots of test compound (23 nL) from a DMSO stock solution were transferred to the enzyme-containing wells using a pintool transfer station (Kalypsys Inc., San Diego, USA), and the plates were incubated for 15 min at room temperature. Each compound was added as a 12-point titration in duplicate. Substrate was dispensed ([…]) to give a final caged fluorescent peptide substrate (Ac-LEHD-AMC) concentration of […], and the initial reaction rate was monitored over 20 min at room temperature. Free AMC was measured by fluorescence detection (lex=340 nm, lem=450) with a ViewLux charge-coupled device-based imager (PerkinElmer, Waltham, USA). Percent inhibition was calculated from the median values of the uninhibited and the uncatalyzed controls, and IC50 values were determined by fitting the concentration-response data with a four-parameter Hill equation as previously described (http://www.ncgc.nih.gov/pub/openhts/curvefit/).

SMILES | Potency | outcome
CC(C)(C)[C@H](NC(=O)c1ccc(N)c(Cl)c1)C(=O)N1CCC[C@H]1C(=O)N[C@H](C#N)CC(=O)O | 0.316 nM (active) | 
CC(=O)N[C@@H](Cc1ccc(O)cc1)C(=O)N[C@H](C(=O)N[C@@H](C)C(=O)N[C@H](C#N)CC(=O)O)C(C)C | 2.51 nM (active) | 
CC(=O)N[C@H](C(=O)N[C@@H](C)C(=O)N[C@H](C#N)CC(=O)O)C(C)C |  | inactive
CC(C)(C)[C@H](NC(=O)c1ccc(N)c(Cl)c1)C(=O)N1CCC[C@H]1C(=O)N[C@H](C#N)Cc1nn[nH]n1 | 20.4 nM (active) | 
CCOC(=O)C[C@@H](C#N)NC(=O)[C@@H]1CCCN1C(=O)[C@@H](NC(=O)c1ccc(N)c(Cl)c1)C(C)(C)C | 145 nM (active) | 
CC(C)(C)[C@H](NC(=O)c1ccc(C(F)(F)F)cc1)C(=O)N1CCC[C@H]1C(=O)N[C@H](C#N)CC(=O)O | 8.33 nM (active) | 
CC(C)(C)[C@H](NC(=O)c1cc(Cl)cc(Cl)c1)C(=O)N1CCC[C@H]1C(=O)N[C@H](C#N)CC(=O)O | 0.436 nM (active) | 
CONC(=O)C[C@@H](C#N)NC(=O)[C@@H]1CCCN1C(=O)[C@@H](NC(=O)c1ccc(N)c(Cl)c1)C(C)(C)C | 145 nM (active) | 
Cc1ccccc1C(=O)N[C@H](C(=O)N1CCC[C@H]1C(=O)N[C@H](C#N)CC(=O)O)C(C)(C)C | 2.78 nM (active) | 
COc1ccc(C(=O)N[C@H](C(=O)N2CCC[C@H]2C(=O)N[C@H](C#N)CC(=O)O)C(C)(C)C)cc1Cl | 0.439 nM (active) | 
